From PubChem BioAssay (EPA / NIEHS) come the findings set out here.

SMILES strings stand for the structures. The source made the active and inactive calls. How the source made its calls: active means hit-call score of the fitted dose curve at least 0.9, where 1 is the maximum; inactive means score below 0.9.

The nature of the experiment: ATG_AP_1_CIS: Attagene CIS-FACTORIAL HepG2 Assay for human Activator Protein 1 (AP-1) (AID 2282931). Particulars: HepG2 Attagene cis-factorial AP-1 reporter mRNA; actives raise or lower the signal. Here is the method:
ATG_CIS is a cell-based, multiplexed-readout assay that uses HepG2, a human liver cell line, with measurements taken at 24 hours after chemical dosing in a 24-well plate.ATG_AP_1_CIS is one of 52 assay component(s) measured or calculated from the ATG_CIS assay. It is designed to make measurements of mRNA induction, a form of inducible reporter, as detected with fluorescence intensity signals by Reverse transcription polymerase chain reaction (RT-PCR) and Capillary electrophoresis technology.Data from the assay component ATG_AP_1_CIS was analyzed into 1 assay endpoint. This assay endpoint, ATG_AP_1_CIS, was analyzed with bidirectional fitting relative to DMSO as the negative control and baseline of activity. Using a type of inducible reporter, measures of mRNA for gain or loss-of-signal activity can be used to understand the reporter gene at the transcription factor-level as they relate to the gene FOS and JUN. Furthermore, this assay endpoint can be referred to as a primary readout, because this assay has produced multiple assay endpoints where this one serves a reporter gene function. To generalize the intended target to other relatable targets, this assay endpoint is annotated to the dna binding intended target family, where the subfamily is basic leucine zipper.
Human liver HepG2 cells are transiently transfected with multiple reporter transcription units (MRTUs) in 6-well plates using FuGene 6 reagent (Roche; 3 ml FuGene/1 mg DNA). The MRTU constructs are regulated by a cis-regulating element (promoter). […] A major difference between the CIS and TRANS system is that in CIS activities of endogenous TFs are measured, whereas the TRANS assay evaluates changes in activities of exogenous, chimeric NR-Gal4 proteins. […] At the end of 24 hour incubation, total RNA was isolated using TriZol reagent (Invitrogen). The isolated RNA is then reverse-transcribed using oligo(dT) primer and Mo-MLV reverse transcriptase (Invitrogen) with DNAse I (Ambion) treatment for 30 min. The one-tenth of the produced cDNA was amplified by PCR using Taq DNA polymerase (Invitrogen) and two reporter sequence-specific primers. The PCR products were fluorescently labeled by primer extension with 6-arboxyfluorescein (6-FAM) 5'-labeled reporter sequence-specific primer (2 min at 95 C, 20 s at 68 C and 10 min at 72 C) and these products were digested with 5U of HpaI (New England Biolabs) for 2h at 37 C. The fragments were purified using Qiaquick PCR columns (Qiagen), analyzed on an ABI 3130xL genetic analyzer (Applied Biosystems) with peak positions identified by using a set of X-rhodamine (ROX)-labeled MapMarker1000 molecular weight standards (BioVentures). The raw capillary electrophoresis data was processed using Attagraph software (Attagene).
Take `Cc1cc(C)c(C2=C(OC(=O)CC(C)(C)C)C3(CCCC3)OC2=O)c(C)c1`: the AC50 is 174 µM (active).
Regarding `CCCOC(=O)c1ccccc1C(=O)OCCC`, the call was inactive.
On the same count and under the same terms, as for `Cc1ccc(N(SC(F)(Cl)Cl)S(=O)(=O)N(C)C)cc1`, the entry is “inactive”; as for `[N-]=[N+]=CC(=O)OC[C@H](N)C(=O)O`, “inactive”.
With `ClC1=C(Cl)[C@]2(Cl)[C@@H]3[C@@H](Cl)[C@H](Cl)C[C@@H]3[C@@]1(Cl)C2(Cl)Cl`, the molecule was called inactive.
For the molecule `O=[N+]([O-])C=Cc1ccccc1`, the half-maximal activity concentration (AC50) is 57.7 µM (active).
Same read-out and setting: under `SCc1ccco1` stands 52 µM (active).
As to `CCC(C)c1cc([N+](=O)[O-])cc([N+](=O)[O-])c1OC(=O)C=C(C)C` (stereo not given), the half-maximal activity concentration (AC50) is 25.1 µM (active).
Consider `C=CC(=O)OCCO`, for which the AC50 is 75.6 µM (active).
On to `O=c1[nH]c(Cl)c(Cl)cc1Cl`, for which the molecule was classed as inactive.
Same read-out and setting: under `Nc1ccccc1C(=O)Oc1ccc2ccccc2c1` stands “inactive”; under `CCCC=NO`, “inactive”; under `CCCCOP(=O)(O)OCCCC`, “inactive”.
Take `c1cc(OCC2CO2)ccc1Cc1ccc(OCC2CO2)cc1` (stereo not given): the AC50 was 59.1 µM (active).
As for `CC1(C)[C@H](C(=O)O[C@H](C#N)c2cccc(Oc3ccccc3)c2)[C@@H]1C=C(Br)Br`, the call was inactive.
Still for that read-out and setting: as for `O=CNC(N1CCN(C(NC=O)C(Cl)(Cl)Cl)CC1)C(Cl)(Cl)Cl` (stereo not given), the entry is “inactive”; as for `CN(N=O)c1ccccc1`, “inactive”; as for `CN1C(=O)CCS(=O)(=O)C1c1ccc(Cl)cc1` (stereo not given), “inactive”.
`[Cl][Sb]([Cl])[Cl]`: the AC50 is 100 µM (active).
With `c1ccc2c(c1)CCCC2`, the outcome was inactive.
On the same count and under the same terms, under `CCOC(=O)NC(=S)Nc1ccccc1NC(=S)NC(=O)OCC` stands “inactive”; under `[CH3][Sn]([CH3])([Cl])[Cl]`, “inactive”; under `C=CCO`, “inactive”.
The same measure, in the same setting: under `CCCCNP(N)(N)=S` stands “inactive”.
As to `CCOC(=O)COc1ccc(Cl)cc1Cl`, the outcome was inactive.
Same read-out and setting: under `O=C1Nc2ccc(Cl)cc2C(c2ccccc2)=NC1O` (stereo not given) stands “inactive”; under `Nc1ccc(Cl)c(Cl)c1`, “inactive”; under `C[C@]12CC[C@H]3[C@@H](CC[C@@]45O[C@@H]4C(O)=C(C#N)C[C@]35C)[C@@H]1CC[C@@H]2O`, “inactive”.
In the case of `CSc1nc(N=[N+]=[N-])nc(NC(C)C)n1`, the call was inactive.
Same read-out and setting: as for `CC(C)C#N`, the entry is “inactive”.
Same read-out and setting: as for `CC(C)(C)C(=O)CCl`, the entry is “inactive”.
Same read-out and setting: as for `CCc1cccc(C)c1N(C(=O)CCl)[C@@H](C)COC`, the entry is “inactive”; as for `N#CCCCCC#N`, “inactive”.
`C=CCN(CC=C)C(=O)C(Cl)Cl`: the outcome was inactive.
Same read-out and setting: under `O=[N+]([O-])c1ccc(Cl)cc1` stands “inactive”.
With `Clc1ccc(-c2ccccc2)cc1`, the AC50 is 170 µM (active).
Regarding `CC1CCCC1.[C-]#[O+].[C-]#[O+].[C-]#[O+].[Mn]`, the outcome was inactive.
Same read-out and setting: as for `CC(O)CN(CC(C)O)CC(C)O` (stereo not given), the entry is “inactive”; as for `O=c1c2ccccc2c(=O)c2c1cc(Cl)c1[nH]c3c([nH]c12)c(Cl)cc1c(=O)c2ccccc2c(=O)c13`, “inactive”.
Take `Nc1ccc(-c2ccc(N)c(N)c2)cc1N`: the molecule was classed as inactive.

In general, AC50 refers to the concentration at which the activity in the assay is half-maximal.
